High-throughput results as filed in PubChem BioAssay.
GPR151 ag: human GPR151 activation | activation, % at 11.2 µM | actives 1% (n = 650,000) | PathHunter beta-arrestin GPR151 cells, luminescence | Q8TDV0; in the data active = activation above about 4.9%
FBW7 act: activators of human E3 ligase FBW7. actives 0.13% (n = 650,000). AlphaScreen FBW7–phospho-cyclin E peptide binding, activator screen. normalized activity (activation), % at 26.1 µM. Q969H0. AID 1259310; in the data active = normalized activity above about 1.9%;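 note: purified mutant Fbw7 with reduced substrate affinity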
MITF primary: inhibitors of human MITF; AlphaScreen MITF homodimerization, bead proximity signal; actives 0.91% (n = 650,000); O75030; inhibition, % at 2.6 µM; in the data active = inhibition above about 50%
Target sequence (O75030 whole entry, looked up): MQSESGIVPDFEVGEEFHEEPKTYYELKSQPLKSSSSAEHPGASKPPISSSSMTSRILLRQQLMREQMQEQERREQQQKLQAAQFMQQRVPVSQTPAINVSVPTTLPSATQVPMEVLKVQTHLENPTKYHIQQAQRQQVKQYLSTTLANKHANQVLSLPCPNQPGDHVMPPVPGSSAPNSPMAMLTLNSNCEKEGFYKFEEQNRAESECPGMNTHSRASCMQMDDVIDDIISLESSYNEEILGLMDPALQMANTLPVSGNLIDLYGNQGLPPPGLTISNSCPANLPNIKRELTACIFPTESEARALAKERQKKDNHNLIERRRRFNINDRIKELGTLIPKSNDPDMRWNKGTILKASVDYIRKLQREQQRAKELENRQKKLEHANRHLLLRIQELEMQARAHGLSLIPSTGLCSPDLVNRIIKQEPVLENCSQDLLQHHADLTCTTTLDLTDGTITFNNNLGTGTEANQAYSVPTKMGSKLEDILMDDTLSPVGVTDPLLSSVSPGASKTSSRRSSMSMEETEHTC
TEAD-YAP inh: TEAD-YAP interaction inhibition; HEK-TIYL cells, TEAD-Gal4/YAP UAS-luciferase luminescence; inhibition, % at 9.12 µM; actives 1.4% (n = 640,000); AID 1259422; in the data active = inhibition above about 32%
Numbers stand for hits; 0 = inactive. This is a sample that favours compounds with a hit; in the whole collection about 3.5% have one here.

SMILES	GPR151 ag	FBW7 act	MITF primary	TEAD-YAP inh
Cc1[nH]n(-c2ccccc2)c(=O)c1C(=O)c1ccc(Cl)cc1	0	0	0	61
CCCCc1ccc(C2=N/C(=C\C=C\c3ccccc3OC)C(=O)O2)cc1	0	0	0	0
O=C(CC1C(=O)N(c2ccc(Cl)cc2)C(=S)N1CCc1ccc(Cl)cc1)Nc1ccc(F)cc1 (stereo unspecified)	0	2.0	0	0
COC(=O)COc1cccc(/C=C2\Oc3cc(OC)ccc3C2=O)c1	0	0	0	0
Cc1nnc(SC(C)C(=O)Nc2ccc3nc(SCC(=O)N4CCc5ccccc54)sc3c2)s1 (stereo unspecified)	0	0	0	34.8
COc1cc(Nc2nc(NCCc3ccc(O)cc3)c3[nH]cnc3n2)cc(OC)c1OC	0	0	0	46.0
Cc1cccc(NCC(O)Cn2c(C)c(C)c3ccccc32)c1C (stereo unspecified)	0	0	51.4	0
CCCc1cc2c(=O)c(-c3ccc4c(c3)OCO4)c(CC)oc2cc1O	0	0	0	0
O=C(CSc1ccc(-c2ccc(-n3ccnc3)cc2)nn1)N1CCc2ccccc21	0	2.3	0	0
CCOc1ccc(N(C(C)C(=O)Nc2cc(C)ccc2OC)S(C)(=O)=O)cc1 (stereo unspecified)	0	0	0	46.6
N#CC1=C(S)NC(c2ccccc2)=CC1c1ccco1 (stereo unspecified)	0	0	0	0
COc1ccc(-n2nnnc2SCC(=O)Nc2ccc(NC(C)=O)cc2)cc1OC	0	0	0	0
Cc1ccc2c(CSc3n[nH]c(N)n3)cc(=O)oc2c1	0	0	0	0
C=CCNC(=O)/C(C#N)=C/c1c(Oc2ccccc2C)nc2c(C)cccn2c1=O	0	0	0	40.7
CC1CCN(S(=O)(=O)c2ccc(N3C(=O)c4ccccc4C3=O)cc2)CC1	0	0	0	0
N#CCC(=O)N/N=C/c1cn(CC(=O)Nc2ccc(F)cc2)c2ccccc12	0	0	0	0
OCCCNc1ccc2ncc(-c3ccccc3)n2n1	0	0	0	43
c1cncc(-c2nc3c4ccccc4nc(NCCCN4CCCCCC4)n3n2)c1	0	0	0	69
O=C(O)c1cc(N/N=C/c2cccnc2)ccc1Cl	0	0	0	0
CCc1ccc(-c2cc(C(=O)Nn3cnnc3)c3ccccc3n2)cc1	0	0	0	82
COC(=O)c1ccccc1NC(=O)CN1C(=O)C(C)N(c2ccc(C)cc2)C1=O (stereo unspecified)	0	0	0	45
NC1CCN(Cc2cccc(F)c2)CC1	0	0	0	0
Oc1ccc(CCNc2nc(Nc3ccncc3)nc3nc[nH]c23)cc1	0	0	0	0
Cc1ccc(S(=O)(=O)N(C(=O)c2ccccc2)c2ccc(OC(=O)c3ccccc3)c3ccccc23)cc1	0	0	0	0
Cc1[nH]c2ccccc2c(=O)c1C(=O)/C=C/c1ccccc1	0	0	0	93
SMILES	GPR151 ag	FBW7 act	MITF primary	TEAD-YAP inh
Cc1c(/C=N/Nc2cccc3cccnc23)c(=O)n(-c2ccccc2)n1C	0	0	0	88
COc1cc(OC)c(OC)cc1CNC1CCCc2ccccc21 (stereo unspecified)	0	0	0	0
CCN(Cc1ccco1)C(=O)Cn1nc2c(C)cc3ccccc3n2c1=O	0	0	0	0
CCC(=O)NNC(=O)COc1cc(C)ccc1C(C)C	0	0	0	0
CSc1nc(N)c2c(n1)NC1=C(C(=O)CC(C)(C)C1)C2c1ccncc1 (stereo unspecified)	0	0	0	0
COc1ccc(-c2nc3ccccc3c(=O)n2NCc2cccc(Oc3ccccc3)c2)cc1	0	0	0	78
c1cc(CNc2ccn3ncc(-c4ccc5c(c4)OCO5)c3n2)ccn1	0	0	0	0
O=C(/C=C\Nc1ccccc1[N+](=O)[O-])c1ccc(F)cc1	0	0	0	43
C/C(=N\NC(=O)c1n[nH]c2c1CCCC2)c1ccc(O)cc1	0	0	0	0
Cc1cc(/C=C2\SC(=O)N(C)C2=O)c(C)n1-c1ccc(O)cc1	0	0	0	79
Cc1c(C(=O)Nc2nc3ccc(Br)cc3s2)sc2ncn(Cc3ccccc3F)c(=O)c12	0	0	0	0
CC1=CSC2=NC(=O)/C(=C/c3cc(C)n(-c4ccccc4C)c3C)C(=N)N12	0	0	0	68
COC(=O)c1oc2ccc(OC)cc2c1NC(C)=O	0	0	0	0
CCOc1ccc(S(=O)(=O)Nc2ccc(OC)c(OC)c2)cc1	0	0	0	57
O=S(=O)(/C=C/c1ccccc1)N1CCN(C/C=C/c2ccccc2)CC1	0	0	0	0
O=C(N/N=C/c1sc2ccccc2c1O)c1ccc(O)cc1O	0	0	0	47.0
COc1ccc(S(=O)(=O)NCC(c2ccc3c(c2)CCN3C)N2CCN(C)CC2)cc1 (stereo unspecified)	0	0	0	0
Cc1cc2nnc(SCC(=O)NCc3ccco3)n2c2ccccc12	0	0	0	48
CCOC(=O)c1ccc(NC(=O)CN2C(=O)CC(C)(C)S(=O)(=O)c3ccccc32)cc1	0	5.2	0	0
Nc1cc2c3c(c1)C(c1ccccc1)CCN3CCC2c1ccccc1 (stereo unspecified)	0	6.3	0	0
COCCCNC(=O)c1ccc2c(c1)N=C(C)c1ccccc1S2	0	0	0	63
CC(=O)c1ccc(C(=O)NCCOc2ccccc2)cc1	0	0	0	68
O=C1NC(=Nc2ccc(O)cc2)S/C1=C\c1cccc(O)c1	0	0	0	57
CCOc1ccc(NC(=O)C(=O)N/N=C/c2ccc(Cl)cc2)cc1	0	0	0	0
Fc1ccc(Nc2nc3nonc3nc2Nc2ccc(F)cc2)cc1	0	0	0	61.3
SMILES	GPR151 ag	FBW7 act	MITF primary	TEAD-YAP inh
COc1cc(OC)c2c(c1)C1C=CCC1C(c1ccc(C(=O)O)cc1)N2 (stereo unspecified)	0	0	73	0
N#C/C(=C\c1ccc([N+](=O)[O-])cc1)C(=O)Nc1ccc(Br)cc1F	0	0	0	0
O=C(O)CCC(=O)N1N=C(c2c(-c3ccccc3)c3cc(Br)ccc3[nH]c2=O)CC1c1ccc([N+](=O)[O-])cc1 (stereo unspecified)	0	0	0	0
C=CCNC(=S)NC(=O)c1ccccc1F	0	0	0	0
CCCn1c(=O)n(CCC)c2cc(Cl)ccc21	0	0	0	0
N#C/C(=C\c1ccco1)C(=O)Nc1ccccc1F	0	2.1	0	0
Clc1ccc(OCCN2CCNCC2)c(Cl)c1	0	0	0	0
Cc1ncn(-c2ccc(Nc3ncc4cccc(-c5ccncc5)c4n3)cc2)n1	0	0	0	45
O=S(=O)(NCCCN1CCOCC1)c1ccc(Cl)cc1	0	0	0	0
N#Cc1ccc(/C=N/c2sc3c(c2C(N)=O)CCCC3)cc1	0	0	0	0
O=c1[nH]cc(N=Cc2ccc(O)cc2)c(=O)[nH]1	0	0	0	0
c1cc(-c2cncc(N3CCOCC3)c2)nc(Nc2ccc(-c3cnn(CCN4CCOCC4)c3)cc2)n1	0	0	0	96
COC(=O)c1ccc(CC2(C)C(=O)Nc3ccc(-c4cccnc4)cc32)o1 (stereo unspecified)	0	0	0	0
CCOc1cccc(N2C(=O)CC(N3CCN(c4ccccn4)CC3)C2=O)c1 (stereo unspecified)	0	0	0	0
O=C(CSc1nnc2c(n1)[nH]c1ccccc12)Nc1ccc(C(=O)N2CCCCC2)cc1	0	0	0	33.9
CC1=Nc2ccccc2/C1=C/c1sc(=N)n(-c2nccs2)c1O	0	0	0	32
c1ccc(-c2nnc(-c3ccccn3)nc2-c2ccccc2)cc1	0	0	0	0
COc1cccc(NP2(=O)C=C(c3ccccc3)OC(c3ccccc3)=C2)c1	0	0	0	0
CC(CS(=O)(=O)c1ccc2ccccc2c1)N1CCCCC1 (stereo unspecified)	0	0	0	33
